Measurements taken from PubChem BioAssay (Tox21).
Inconclusive results are not listed. Active and inactive are the calls of the source. Unless noted, the call rests on the fitted dose curve; in most records, active means well fitted curve in the direction sought with a large enough effect in the repeat runs; inconclusive means weak or mixed curves; inactive means no such curve, though single readings can be large; an effect the other way counts as inactive or inconclusive.

Tests used:
[1] = qHTS assay to identify small molecule antagonists of the thyroid receptor (TR) signaling pathway (AID 743065); further: series mostly up to about 70 µM; nearly all actives have a fitted effect of over 55% in size
Method in brief: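 GH3.TRE-Luc rat pituitary cells carrying two TR response elements driving luciferase were plated for 4 h, given compound plus 1 nM T3 (final), and incubated 23.5 h at 37 C. ONE-Glo luminescence measured reporter inhibition; CellTiter-Fluor fluorescence tracked cytotoxicity.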

[2] = system: thyroid hormone receptor (rat, GH3 cells); experiment: qHTS assay to identify small molecule agonists of the thyroid receptor (TR) signaling pathway (AID 743066; calls by dose curve)
[3] = target: Estrogen receptor (Homo sapiens) (UniProt P03372); experiment: qHTS assay to identify small molecule antagonists of the estrogen receptor alpha (ER-alpha) signaling pathway (AID 743069; active means well fitted curve in the direction sought with a large enough effect in the signal ratio in the repeat runs, not every such curve was filed as active; the % refers to the signal ratio)
Method in brief: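 Estradiol-stimulated ER-alpha-UAS-bla HEK293 cells, 18 hr compound exposure at 37C. LiveBLAzer B/G substrate, 2 hr RT, fluorescence read.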

[4] = qHTS assay to identify small molecule antagonists of the estrogen receptor alpha (ER-alpha) signaling pathway - cell viability counter screen (AID 743074; calls by dose curve;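 further: HEK293 cells carrying ER-alpha-UAS-bla reporter stimulated with 17beta-estradiol; nearly all actives have a fitted effect of over 45% in size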)
[5] = target: Estrogen receptor (Homo sapiens) (UniProt P03372); experiment: qHTS assay to identify small molecule agonists of the estrogen receptor alpha (ER-alpha) signaling pathway (AID 743075; calls by dose curve;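 further: HEK293 GripTite cells with ER-alpha and UAS-driven beta-lactamase reporter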)
[6] = target: Estrogen receptor (Homo sapiens) (UniProt P03372); experiment: qHTS assay to identify small molecule agonists of the estrogen receptor alpha (ER-alpha) signaling pathway using the BG1 cell line (AID 743079); further: nearly all actives have a fitted effect of over 20% in size
[7] = qHTS assay to identify small molecule antagonists of the estrogen receptor alpha (ER-alpha) signaling pathway using the BG1 cell line (AID 743080; calls by dose curve;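 further: BG1 cells stimulated with 17beta-estradiol alongside compound; series mostly up to about 70 µM; nearly all actives have a fitted effect of over 25% in size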)
Method in brief: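 After 5 days in phenol-red-free 10% charcoal-stripped FBS medium, BG1-Luc-4E2 cells were seeded, left 24 h at 37 C, co-treated with compounds and 17beta-estradiol for 21.5 h, then assayed for viability and luciferase.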

[8] = qHTS assay to identify small molecule antagonists of the estrogen receptor alpha (ER-alpha) signaling pathway using the BG1 cell line - cell viability counter screen (AID 743081);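 further: compound given together with 17beta-estradiol as the ER stimulus; series mostly up to about 70 µM; nearly all actives have a fitted effect of over 45% in size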
Aromatase (Homo sapiens) = Aromatase (Homo sapiens) (UniProt P11511); experiment: qHTS assay to identify aromatase inhibitors (AID 743083); further: series mostly up to about 70 µM; nearly all actives have a fitted effect of over 55% in size
[9] = qHTS assay to identify aromatase inhibitors - cell viability counter screen (AID 743084);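 further: cells stimulated with testosterone during compound exposure; nearly all actives have a fitted effect of over 55% in size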
[10] = target: Aryl hydrocarbon receptor (Homo sapiens) (UniProt P35869); experiment: qHTS assay to identify small molecule that activate the aryl hydrocarbon receptor (AhR) signaling pathway (AID 743085);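 further: HG2L7.5c1 human HepG2 liver cells with stably integrated DRE-driven firefly reporter; series mostly up to about 70 µM; nearly all actives have a fitted effect of over 15% in size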
Method in brief: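 24 h compound exposure, 37C, HepG2-derived HG2L7.5c1 cells with DRE-responsive luciferase. Readouts: fluorescence viability, then luminescence at room temperature after 30 min.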

[11] = qHTS assay to identify small molecule that activate the aryl hydrocarbon receptor (AhR) signaling pathway - cell viability counter screen (AID 743086);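 further: HepG2 liver cells carrying the AhR DRE luciferase reporter; series mostly up to about 70 µM; nearly all actives have a fitted effect of over 45% in size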
Method in brief: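 HepG2-AhR-luc (HG2L7.5c1) cells, 4000/well, were preincubated 5 h at 37C, exposed to compound in qHTS format for 24 hr at 37C, then given CellTiter-Fluor for 30 min; viability was read as fluorescence in the reporter wells.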

[12] = target: Peroxisome proliferator-activated receptor gamma (Homo sapiens) (UniProt P37231); experiment: qHTS assay to identify small molecule agonists of the peroxisome proliferator-activated receptor gamma (PPARg) signaling pathway (AID 743094; active means well fitted activation curve with a large enough effect in the signal ratio in the repeat runs, not every such curve was filed as active; the % refers to the signal ratio)
Method in brief: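 Quantitative HTS agonist mode: stable HEK293H line with UAS-beta-lactamase reporter under PPARg control, 17 h compound exposure at 37C, fluorescence after 1 h FRET substrate loading at room temperature.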

[13] = target: Peroxisome proliferator-activated receptor gamma (Homo sapiens) (UniProt P37231); experiment: qHTS assay to identify small molecule antagonists of the peroxisome proliferator-activated receptor gamma (PPARg) signaling pathway (AID 743191; calls by dose curve; further: series mostly up to about 63 µM; nearly all actives have a fitted effect of over 30% in size)
Method in brief: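 GeneBLAzer PPARg UAS-bla HEK293H cells carrying a UAS-driven beta-lactamase reporter were plated at 3000 cells/well, preincubated 5 h at 37C, then given compound for 17 h at 37C; LiveBLAzer B/G FRET substrate was read after 1 h at room temperature.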

[14] = qHTS assay to identify small molecule antagonists of the peroxisome proliferator-activated receptor gamma (PPARg) signaling pathway - cell viability counter screen (AID 743194); further: nearly all actives have a fitted effect of over 55% in size
Method in brief: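 PPARg-UAS-bla HEK293H cells were plated, rested 5 h at 37 C, then treated with compounds plus rosiglitazone (50 nM final) for 17 h at 37 C; viability was then read by CellTiter-Glo luminescence after 30 min at room temperature.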

[15] = qHTS assay for small molecule agonists of the antioxidant response element (ARE) signaling pathway (AID 743202; active means well fitted activation curve with a large enough effect in the signal ratio in the repeat runs, not every such curve was filed as active; the % refers to the signal ratio)
Method in brief: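 Compounds delivered in DMSO to ARE-bla HepG2 cells (2,000 cells/well, pre-incubated 5 h) and left 16 h at 37 C. LiveBLAzer B/G FRET substrate then added for 2 h at RT before fluorescence reading.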

[16] = qHTS assay for small molecule agonists of the antioxidant response element (ARE) signaling pathway - cell viability counter screen (AID 743203; calls by dose curve; further: nearly all actives have a fitted effect of over 55% in size)
Method in brief: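 Seeded at 2,000 cells/well, ARE-bla HepG2 cells were incubated 5 hrs before compound addition. After 16 hrs of treatment at 37C with 5% CO2, CellTiter-Glo reagent was added and luminescence read 30 min later.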

[17] = qHTS assay for small molecule activators of the heat shock response signaling pathway - cell viability counter screen (AID 743209); further: nearly all actives have a fitted effect of over 50% in size
Method in brief: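 First, HSE-bla HeLa cells were seeded at 1500 cells/well and kept overnight at 37 C. Next, compounds were pinned in and incubated 5 h. After the FRET substrate step, CellTiter-Glo was added and luminescence read 30 min later.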

[18] = qHTS assay for small molecule activators of the heat shock response signaling pathway (AID 743210; active means well fitted activation curve with a large enough effect in the signal ratio in the repeat runs, with a control signal flat, not every such curve was filed as active; the % refers to the signal ratio;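 further: HeLa cells with beta-lactamase reporter driven by heat shock elements; series mostly up to about 63 µM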)
Method in brief: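 Reporter gene assay: HeLa cells stably bearing an HSE-bla construct, compound treatment 5 h at 37 C, LiveBLAzer substrate 2.5 h at RT, fluorescence intensity.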

[19] = qHTS assay to identify small molecule agonists of the peroxisome proliferator-activated receptor delta (PPARd) signaling pathway - cell viability counter screen (AID 743211); further: nearly all actives have a fitted effect of over 55% in size
Method in brief: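 Luminescent ATP viability assay (CellTiter-Glo, 30 min RT) in UAS-bla HEK293H cells carrying the PPAR delta reporter construct, 3000 cells/well, after a 17 h compound treatment at 37 C.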

Measured: Potency

Chain of Aromatase (Homo sapiens) (P11511 whole entry, looked up): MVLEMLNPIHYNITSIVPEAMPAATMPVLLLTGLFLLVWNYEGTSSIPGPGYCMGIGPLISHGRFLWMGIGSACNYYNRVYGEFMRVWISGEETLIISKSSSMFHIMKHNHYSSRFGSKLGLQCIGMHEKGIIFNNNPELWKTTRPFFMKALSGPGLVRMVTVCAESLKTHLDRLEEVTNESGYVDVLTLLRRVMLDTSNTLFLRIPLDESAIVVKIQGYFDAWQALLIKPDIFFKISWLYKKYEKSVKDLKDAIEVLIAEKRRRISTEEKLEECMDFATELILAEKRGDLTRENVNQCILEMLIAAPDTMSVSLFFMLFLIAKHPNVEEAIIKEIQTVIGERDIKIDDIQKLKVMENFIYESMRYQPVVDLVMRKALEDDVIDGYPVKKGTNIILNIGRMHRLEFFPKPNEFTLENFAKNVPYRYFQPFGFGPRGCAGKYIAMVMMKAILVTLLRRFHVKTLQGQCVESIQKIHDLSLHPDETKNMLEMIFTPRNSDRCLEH
Chain of Estrogen receptor (Homo sapiens) (P03372 whole entry, looked up): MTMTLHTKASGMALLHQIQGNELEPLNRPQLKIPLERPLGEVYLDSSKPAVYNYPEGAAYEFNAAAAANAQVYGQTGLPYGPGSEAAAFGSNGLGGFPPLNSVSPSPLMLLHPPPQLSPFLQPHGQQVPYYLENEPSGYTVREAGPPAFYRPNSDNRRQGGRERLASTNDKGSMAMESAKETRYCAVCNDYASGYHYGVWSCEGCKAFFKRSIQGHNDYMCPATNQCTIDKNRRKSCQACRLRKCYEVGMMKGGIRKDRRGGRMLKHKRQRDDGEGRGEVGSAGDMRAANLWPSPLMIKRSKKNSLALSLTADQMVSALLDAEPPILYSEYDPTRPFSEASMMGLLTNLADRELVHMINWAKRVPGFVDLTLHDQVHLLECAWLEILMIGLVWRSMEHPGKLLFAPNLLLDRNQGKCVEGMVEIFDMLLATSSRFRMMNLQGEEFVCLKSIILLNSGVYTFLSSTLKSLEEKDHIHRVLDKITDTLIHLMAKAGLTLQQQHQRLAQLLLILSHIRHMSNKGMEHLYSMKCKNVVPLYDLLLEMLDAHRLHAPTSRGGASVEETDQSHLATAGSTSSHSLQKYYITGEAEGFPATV
Chain of Aryl hydrocarbon receptor (Homo sapiens) (P35869 whole entry, looked up): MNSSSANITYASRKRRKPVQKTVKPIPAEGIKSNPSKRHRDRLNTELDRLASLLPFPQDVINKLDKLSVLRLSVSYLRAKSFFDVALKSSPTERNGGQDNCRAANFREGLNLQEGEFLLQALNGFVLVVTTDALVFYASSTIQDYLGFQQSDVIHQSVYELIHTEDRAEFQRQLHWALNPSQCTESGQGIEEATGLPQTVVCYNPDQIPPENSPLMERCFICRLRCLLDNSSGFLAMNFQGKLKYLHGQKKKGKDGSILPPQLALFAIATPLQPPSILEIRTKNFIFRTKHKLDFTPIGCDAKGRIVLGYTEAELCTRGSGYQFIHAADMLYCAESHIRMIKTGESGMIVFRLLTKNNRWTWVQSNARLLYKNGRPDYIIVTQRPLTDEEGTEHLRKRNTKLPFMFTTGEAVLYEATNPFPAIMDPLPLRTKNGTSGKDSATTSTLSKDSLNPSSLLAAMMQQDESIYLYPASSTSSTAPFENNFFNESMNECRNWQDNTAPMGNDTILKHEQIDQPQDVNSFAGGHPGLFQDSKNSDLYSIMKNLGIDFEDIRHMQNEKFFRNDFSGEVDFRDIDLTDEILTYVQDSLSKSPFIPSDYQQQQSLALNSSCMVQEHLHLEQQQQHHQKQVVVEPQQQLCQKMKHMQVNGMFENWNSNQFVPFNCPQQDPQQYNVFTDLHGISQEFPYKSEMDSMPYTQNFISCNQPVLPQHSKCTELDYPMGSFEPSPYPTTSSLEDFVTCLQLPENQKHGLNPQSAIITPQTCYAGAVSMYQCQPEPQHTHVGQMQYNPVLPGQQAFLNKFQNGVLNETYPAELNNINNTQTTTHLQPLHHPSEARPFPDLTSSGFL
Chain of Peroxisome proliferator-activated receptor gamma (Homo sapiens) (P37231 whole entry, looked up): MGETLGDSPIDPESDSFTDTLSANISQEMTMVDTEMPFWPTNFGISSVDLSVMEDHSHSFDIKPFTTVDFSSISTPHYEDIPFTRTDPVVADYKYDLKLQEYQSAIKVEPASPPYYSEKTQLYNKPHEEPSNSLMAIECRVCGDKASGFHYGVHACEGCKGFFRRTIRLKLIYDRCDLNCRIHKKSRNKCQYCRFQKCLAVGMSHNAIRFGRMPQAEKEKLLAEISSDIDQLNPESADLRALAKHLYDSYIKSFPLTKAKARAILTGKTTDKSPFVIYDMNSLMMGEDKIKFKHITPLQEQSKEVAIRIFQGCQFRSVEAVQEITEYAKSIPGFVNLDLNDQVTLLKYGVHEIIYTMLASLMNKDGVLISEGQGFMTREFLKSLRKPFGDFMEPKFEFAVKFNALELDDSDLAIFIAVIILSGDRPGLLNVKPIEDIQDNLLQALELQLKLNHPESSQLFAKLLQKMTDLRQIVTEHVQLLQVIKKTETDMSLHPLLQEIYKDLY

CC(C)C(=O)OC/C=C/c1ccccc1
inactive: [1] | [2] | [3] | [4] | [5] | [6] | [7] | [8] | Aromatase (Homo sapiens) | [9] | [10] | [11] | [12] | [13] | [14] | [15] | [16] | [17] | [18] | [19]

Cc1nnc(SCC2=C(C(=O)O)N3C(=O)[C@@H](NC(=O)Cn4cnnn4)[C@H]3SC2)s1
inactive: [1] | [2] | [3] | [4] | [5] | [6] | [7] | [8] | Aromatase (Homo sapiens) | [9] | [10] | [11] | [12] | [13] | [14] | [16] | [17] | [18] | [19]

C=CCc1cc(OC)c(O)c(C(=O)NCCO)c1
inactive: [1] | [2] | [3] | [4] | [5] | [6] | [7] | [8] | Aromatase (Homo sapiens) | [9] | [10] | [11] | [12] | [16] | [17] | [18] | [19]

CC(=O)OC1C2(C)CCC(C2)C1(C)C (stereo unspecified)
inactive: [1] | [2] | [3] | [4] | [5] | [6] | [7] | [8] | Aromatase (Homo sapiens) | [9] | [10] | [11] | [12] | [13] | [14] | [16] | [17] | [18] | [19]

CCCNC(C)C(=O)Nc1c(C)csc1C(=O)OC (stereo unspecified)
inactive: [1] | [2] | [3] | [4] | [5] | [6] | [7] | [8] | Aromatase (Homo sapiens) | [9] | [10] | [11] | [12] | [13] | [14] | [15] | [16] | [17] | [18] | [19]

COC(=O)C(C)O (stereo unspecified)
inactive: [1] | [2] | [3] | [4] | [5] | [6] | [7] | [8] | Aromatase (Homo sapiens) | [9] | [10] | [11] | [12] | [13] | [15] | [16] | [17] | [18] | [19]

C=CCCC=C
inactive: [1] | [2] | [3] | [4] | [5] | [6] | [7] | [8] | Aromatase (Homo sapiens) | [9] | [10] | [11] | [12] | [13] | [14] | [15] | [16] | [17] | [19]

NCCCN1CCN(CCCN)CC1
inactive: [1] | [2] | [3] | [4] | [5] | [6] | [7] | [8] | Aromatase (Homo sapiens) | [9] | [10] | [11] | [14] | [15] | [16] | [17] | [18] | [19]
